This is part of a sample that, as a whole, favours compounds with a hit. Of some 79,000 tested, about 15% had one in any assay. Activity calls are given as the source filed them. No stated cut-off is given here; in the data, active means growth inhibition above about 70%; inactive means the rest.
Columns and labels:
[1] = NCI Yeast Anticancer Drug Screen. Data for the wt1 strain (AID 149);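 further: 0% = growth of vehicle-treated wt1 cultures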; conditions: S. cerevisiae wt1 strain (SPY 50644) growth inhibition, stronger effect = higher value
In short: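 Measured: growth of wt1 yeast under compound versus vehicle treatment, reported as inhibition.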

[2] = NCI Yeast Anticancer Drug Screen. Data for the rad50EPP+ strain (AID 151);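 further: 0% = growth of vehicle-treated control cultures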; conditions: S. cerevisiae rad50 mutant strain, stronger effect = higher value
In short: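 Vehicle-normalised growth inhibition; rad50EPP+ yeast strain, altered in DNA damage repair, compound-treated.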

[3] = NCI Yeast Anticancer Drug Screen. Data for the rad50 strain (AID 155);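 further: 0% = growth of vehicle-only cultures of the same strain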; conditions: S. cerevisiae rad50 strain growth inhibition, stronger effect = higher value
In short: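 Growth of the mutant yeast was measured after compound exposure and referenced to vehicle-treated cultures.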

[4] = NCI Yeast Anticancer Drug Screen. Data for the mec2-1 strain (AID 157); conditions: S. cerevisiae mec2-1 strain, stronger effect = higher value
In short: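 Mutant yeast (mec2-1) grown with compound; growth inhibition relative to vehicle control reported.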

[5] = NCI Yeast Anticancer Drug Screen. Data for the rad14 strain (AID 159);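 further: 0% = growth of vehicle-treated control cultures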; conditions: S. cerevisiae rad14 strain growth inhibition, stronger effect = higher value
In short: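 Here, inhibition of yeast growth was measured after compound exposure, using a strain with a genetic defect in DNA damage repair and vehicle-treated cultures as the reference.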

[6] = NCI Yeast Anticancer Drug Screen. Data for the sgs1 mgt1 strain (AID 161);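 further: 0% = growth of cultures given vehicle only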; conditions: S. cerevisiae sgs1 mgt1 strain, stronger effect = higher value
In short: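 Yeast cells carrying a defined DNA-repair defect were exposed to test compounds. Growth inhibition was measured relative to vehicle-treated controls.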

[7] = NCI Yeast Anticancer Drug Screen. Data for the CLN2oe strain (AID 163);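 further: 0% = growth of vehicle-only control cultures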; conditions: S. cerevisiae CLN2oe strain, stronger effect = higher value
In short: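 Compounds are applied to yeast harbouring a defined cell-cycle control change; reduced growth compared with vehicle-treated controls gives the value.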

[8] = NCI Yeast Anticancer Drug Screen. Data for the cln2 rad14 strain (AID 165);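 further: 0% = growth equal to vehicle treated cultures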; conditions: S. cerevisiae cln2 rad14 strain, stronger effect = higher value
In short: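 Readout is yeast growth inhibition versus vehicle-treated controls, using a strain with cln2 and rad14 alterations exposed to compound.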

[9] = NCI Yeast Anticancer Drug Screen. Data for the bub3 strain (AID 167); conditions: S. cerevisiae bub3 mutant strain, stronger effect = higher value
In short: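 Whole-cell yeast assay. The mutant strain was incubated with compounds, and growth inhibition was determined by comparison with vehicle-treated cells.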

[10] = NCI Yeast Anticancer Drug Screen. Data for the wt2 strain (AID 169);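 further: 0% = growth of vehicle-treated yeast cultures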; conditions: S. cerevisiae wt2 strain growth inhibition, stronger effect = higher value
In short: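 Against vehicle-treated controls, the growth of yeast exposed to each compound was compared, and the inhibition was recorded.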

[11] = NCI Yeast Anticancer Drug Screen. Data for the mlh1 strain (AID 171);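 further: 0% = growth of vehicle-treated control cultures of the same strain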; conditions: S. cerevisiae mlh1 strain growth inhibition, stronger effect = higher value
In short: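 Measured: yeast growth. Reference: vehicle-treated controls. Organism: strain with a defined alteration affecting DNA damage repair or cell cycle control, treated with compound.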

[12] = NCI Yeast Anticancer Drug Screen. Data for the sgs1 strain (AID 173);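 further: 0% = growth of vehicle-only control cultures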; conditions: S. cerevisiae sgs1 mutant, stronger effect = higher value
In short: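 Each compound was added to cultures of the altered yeast strain. Growth was recorded, and inhibition was derived by comparison with vehicle controls.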

[13] = NCI Yeast Anticancer Drug Screen. Data for the mlh1 rad18 strain (AID 175); conditions: S. cerevisiae mlh1 rad18 strain growth inhibition, stronger effect = higher value
In short: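 Genetically defined yeast (DNA repair-deficient) exposed to compounds; growth inhibition determined relative to vehicle.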

[14] = NCI Yeast Anticancer Drug Screen. Data for the rad18 strain (AID 177); conditions: S. cerevisiae rad18 mutant growth inhibition, stronger effect = higher value
In short: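 Vehicle-treated cultures served as the baseline for scoring compound-induced growth inhibition in DNA-repair-mutant yeast.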

[15] = at 5.0 µM (retest, dose inferred, filed as 0.5)
[16] = at 50.0 µM (retest, dose inferred, filed as 5.0)

Measured: growth inhibition

CCCCC1=NNC(=O)C1
active: [3]; [16] 78% | [6]; at 50.0 µM 90% | [9]; at 50.0 µM 81.7%
inactive: [1]; at 1.2 µM 1% | [1]; at 3.7 µM 2% | [1]; at 11.0 µM 8% | [1]; at 33.0 µM 7% | [1]; at 100.0 µM 5% | [2]; at 1.2 µM -9% | [2]; at 3.7 µM -8% | [2]; at 11.0 µM -16% | [2]; at 33.0 µM -10% | [2]; at 100.0 µM -7% | [3]; at 1.2 µM 3% | [3]; at 3.7 µM -11% | [3]; [15] 45% | [3]; at 11.0 µM -6% | [3]; at 33.0 µM -11% | [3]; at 50.0 µM 3% | [3]; at 100.0 µM 9% | [4]; at 1.2 µM -7% | [4]; at 3.7 µM -5% | [4]; [15] 32% | [4]; at 11.0 µM -8% | [4]; at 33.0 µM -9% | [4]; [16] 57% | [4]; at 50.0 µM -3.3% | [4]; at 100.0 µM 5% | [5]; at 1.2 µM 6% | [5]; at 3.7 µM 11% | [5]; at 11.0 µM 9% | [5]; at 33.0 µM 13% | [5]; at 100.0 µM 18% | [6]; [15] 17% | [6]; [16] -26% | [7]; at 1.2 µM -43% | [7]; at 3.7 µM -48% | [7]; at 11.0 µM -52% | [7]; at 33.0 µM -70% | [7]; at 100.0 µM -28% | [8]; [15] 28% | [8]; [16] -56% | [8]; at 50.0 µM 52% | [9]; at 1.2 µM -4% | [9]; at 3.7 µM 0% | [9]; [15] 22% | [9]; at 11.0 µM -11% | [9]; at 33.0 µM 0% | [9]; [16] -26% | [9]; at 100.0 µM 7% | [10]; at 1.2 µM -40% | [10]; at 3.7 µM -45% | [10]; at 11.0 µM -64% | [10]; at 33.0 µM -52% | [10]; at 100.0 µM -66% | [11]; at 1.2 µM -11% | [11]; at 3.7 µM 1% | [11]; at 11.0 µM -7% | [11]; at 33.0 µM -10% | [11]; at 100.0 µM -18% | [12]; at 1.2 µM 10% | [12]; at 3.7 µM 12% | [12]; at 11.0 µM 0% | [12]; at 33.0 µM -22% | [12]; at 100.0 µM 5% | [13]; [15] 53% | [13]; [16] 69% | [13]; at 50.0 µM -34.6% | [14]; at 1.2 µM -10% | [14]; at 3.7 µM 1% | [14]; at 11.0 µM 0% | [14]; at 33.0 µM 1% | [14]; at 100.0 µM 24%

From PubChem BioAssay (NCI)
